{
  "source": "PubChem BioAssay (NCATS)",
  "note": "Inconclusive results are not listed. Active and inactive are the calls of the source. The call rests on the fitted dose curve; in most records, active means well fitted inhibition curve with a large enough effect; inconclusive means small, poorly fitted or top-dose-only effect; inactive means no such curve, though single readings can be large or run the other way. Where a SMILES comes first, the peptide text is derived from it. [ ]: non-standard residue; d: D form.",
  "data": [
    {"test": "P-glycoprotein substrates identified in KB-3-1 adenocarcinoma cell line, qHTS therapeutic library screen (AID 1346986); further: nearly all actives have a fitted effect of over 60% in size", "details": "KB-3-1 parental cells viability, CellTiter-Glo, 72 h; series mostly up to 44.5 µM; activity change, negative = cytotoxicity: at the top concentration", "in_short": "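Using luminescence to quantify ATP, parental and P-gp-overexpressing KB cells were compared after 72 h compound titration. KB-8-5-11 was also run with the P-gp inhibitor tariquidar.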", "values": [
      {"smiles": "C[C@@H]1O[C@@H](O[C@H]2[C@H](OC(=O)[C@]34CCC(C)(C)C[C@H]3C3=CCC5[C@@]6(C)C[C@H](O)[C@H](O[C@@H]7O[C@H](CO[C@@H]8OC[C@H](O)[C@H](O)[C@H]8O)[C@@H](O)[C@H](O)[C@H]7O)C(C)(C)C6CC[C@@]5(C)[C@]3(C)C[C@H]4O)OC[C@@H](O)[C@@H]2O)[C@H](O)[C@H](O[C@@H]2OC[C@](O)(CO)[C@H]2O)[C@H]1O[C@@H]1OC[C@H](O)[C@H](O[C@@H]2OC[C@@H](O)[C@H](O)[C@H]2O)[C@H]1O", "note": "(some centres undefined)", "outcome": "inactive [at 9.29 µM]"},
      {"smiles": "O=C(/C=C/c1ccc(O)cc1)OCC1=C[C@@H](O)[C@@H]2C=CO[C@@H](O[C@@H]3O[C@H](CO)[C@@H](O)[C@H](O)[C@H]3O)[C@H]12", "outcome": "inactive [at 17.4 µM]"},
      {"smiles": "Cc1cc(C)cc(NC(=O)Cc2ccc(OC(C)(C)C(=O)O)cc2)c1", "outcome": "inactive"},
      {"smiles": "COC(=O)CC1(O)C(=O)Nc2ccccc21", "note": "(centres undefined)", "outcome": "inactive"},
      {"smiles": "COC(=O)C1C(c2ccc(O)cc2)C(C(=O)OC)C1c1ccc(O)cc1", "note": "(centres undefined)", "outcome": "inactive"},
      {"smiles": "CO[C@@]12CC3[C@@H]([C@@H](O)[C@@H](OC(C)=O)C4[C@](C)(COC(C)=O)CCC[C@]34C)[C@@H](C)C1=CC(=O)O2", "note": "(some centres undefined)", "outcome": "inactive [at 17.4 µM]"},
      {"smiles": "CC(=O)N[C@H](Cc1ccc(O)cc1)C(=O)N[C@H](CCCN=C(N)N)C(=O)N[C@H](Cc1ccccc1)C(N)=O", "note": "(Ac-[dY]-[dR]-[dF]-NH2)", "outcome": "inactive"},
      {"smiles": "Cc1ccc(Sc2cncc3sc(C(N)=O)cc23)cc1", "outcome": "inactive"},
      {"smiles": "CCC(=O)N[C@@H]1Cc2ccccc2[C@H](c2ccccc2)C1", "outcome": "inactive"}
    ]}
  ]
}
